# BAZ2B block: blocks human BAZ2B | Potency, µM (highest dose often 114 µM), most hits filed as inhibitors | AlphaScreen BAZ2B-H3K14Ac peptide displacement | Q9UIF8 | hit rate 4.4% among 360,000; note: nearly all actives have a fitted effect of over 60% in size
#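 AlphaScreen displacement: compounds (up to 110uM) incubated 30 min at room temperature with a preformed 50 nM BAZ2B/50 nM biotinylated H3K14Ac peptide complex in PBS pH 7.4 with Tween-20. Donor and acceptor beads at 10 ug/mL final added, 20 min light-protected before reading.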
# G9a inh: inhibitors of human histone lysine methyltransferase G9a; Potency, µM (highest dose often 102 µM), most hits filed as inhibitors; hit rate 8.8% among 350,000; G9a H3K9 monomethylation, AlphaScreen, 2 h; AID 504332; Q96KQ7; note: nearly all actives have a fitted effect of over 75% in size
# Target sequence (Q96KQ7 913-1193 limits assumed): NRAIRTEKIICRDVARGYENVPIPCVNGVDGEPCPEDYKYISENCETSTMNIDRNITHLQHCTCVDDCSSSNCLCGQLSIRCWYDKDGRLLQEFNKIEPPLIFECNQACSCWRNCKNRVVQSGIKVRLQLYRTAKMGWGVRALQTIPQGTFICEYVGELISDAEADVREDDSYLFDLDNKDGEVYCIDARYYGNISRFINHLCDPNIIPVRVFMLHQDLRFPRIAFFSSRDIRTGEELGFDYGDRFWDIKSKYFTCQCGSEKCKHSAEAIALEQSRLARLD
#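 AlphaScreen detection with an anti-monomethyl H3K9 antibody quantified product after a 2 h room-temperature reaction containing 500 nM biotinylated H3K9 peptide, 20 µM SAM and 20 nM enzyme, which had been preincubated 15 min with compound.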
# L3MBTL1 block: blocks human L3MBTL1. Q9Y468. AlphaScreen L3MBTL1–H3K9me1 peptide binding. Potency, µM (highest dose often 57.1 µM), usual class: inhibitors. hit rate 0.66% among 230,000. AID 485360; note: nearly all actives have a fitted effect of over 60% in size
#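 First, the protein-peptide complex forms for 30 min at room temperature (L3MBTL1 50 nM, biotinylated H3K9me1 peptide 75 nM). Next, compounds are pin-transferred and incubated 30 min. Finally, AlphaScreen beads are added and read after 30 min.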
# JMJD2A Tudor inh: inhibitors of human JMJD2A Tudor domain; O75164; AlphaScreen JMJD2A-Tudor / H3K4me3 peptide binding; Potency, µM (doses to about 114 µM), hits mostly inhibitors; hit rate 4.4% among 390,000; AID 504339; note: nearly all actives have a fitted effect of over 50% in size
# HP1b chromo inh: inhibitors of HP1-beta chromodomain binding to methylated histone tails; AlphaScreen HP1-beta / biotin-H3K9me3 peptide binding; Potency, µM (doses to about 114 µM), actives largely listed as inhibitors; hit rate 0.56% among 390,000; AID 540317; note: nearly all actives have a fitted effect of over 70% in size
# Target sequence (P83916 whole entry, looked up): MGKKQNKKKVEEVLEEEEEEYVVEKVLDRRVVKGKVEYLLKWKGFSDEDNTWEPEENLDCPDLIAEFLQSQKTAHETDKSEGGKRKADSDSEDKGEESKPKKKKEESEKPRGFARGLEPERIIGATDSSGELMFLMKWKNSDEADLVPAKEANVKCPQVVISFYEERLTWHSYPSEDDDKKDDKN
#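 AlphaScreen: HP1-beta (50 nM) preformed 30 min with biotin-H3(1-18)K9me3 peptide (50 nM) in PBS pH 7.4, 0.01% Tween-20. Compound added for 30 min at RT, then streptavidin donor/nickel chelate acceptor beads (10 ug/mL) for 30 min.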
# PI5P4Ka inh: PI5P4K alpha (human) kinase inhibition; P48426; PI5P4Kalpha enzyme, ADP-Glo luminescence, 60 min; stronger effect = lower value; hit rate 1.2% among 330,000; max response, %; active = max response of -50% or lower; inconclusive = between -30% and -50%; inactive = -30% or higher; note: value at the top dose of about 77 µM
#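 Reactions run in 0.038 M HEPES pH 7.4, 0.28 mM EGTA, 0.1% CHAPS and 5% DMSO, with PI5P4Kalpha, substrate, compound and 5 microM ATP final, one hour at room temperature. Readout is ADP-Glo luminescence.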
# Hits are given with their value; i = inactive; ? = inconclusive; nt = no result given; ! = a repeat was not active; [ ] = dose if it differs, or a comment. A selection: hits, their analogues and other compounds. The true share with any hit is near 11%. Unless noted, calls come from the whole dose curve; as a rule, active = well fitted inhibition curve with a large enough effect; inconclusive = small, poorly fitted or top-dose-only effect; inactive = no such curve, though single readings can be large or run the other way.
SMILES,BAZ2B block,G9a inh,L3MBTL1 block,JMJD2A Tudor inh,HP1b chromo inh,PI5P4Ka inh
S=c1[nH]nc(-c2cccnc2)o1,?,?,i,20µM,i,nt
CC1=C/C(=N\OS(=O)(=O)c2ccccc2)C(C(C)C)=CC1=O,35.5µM,8.91µM,i,?,?,i
O=C(O)c1ccc(Nc2ncnc3ccccc23)cc1,i,i,nt,i,i,i
O=S(=O)(c1cccc(-c2n[nH]c(=S)o2)c1)N1CCOCC1,i,14µM,i,?,i,-73
CCCCn1c(N)c(N(CCC(C)C)C(=O)COC(=O)c2ccccc2)c(=O)[nH]c1=O,i,i,i,i,i,i
CC(C)n1c(O)c(N=NC(=O)Cc2csc(N3CCOCC3)n2)c2ccccc21,39.8µM,?,i,i,i,i
CC(C)C1CC(CCNCc2ccc(N(C)C)cc2)(c2ccccc2)CCO1 (centres undefined),25µM,35µM,i,32µM,?,i
O=C(c1ccco1)N1CCc2ccccc21,i,i,nt,i,i,i
CCOc1ccc(OCC)c(NC(=O)CN2CCN(C(=O)c3ccco3)CC2)c1,i,i[12.7 µM],nt,i[11.4 µM],i,i
Cc1ccccc1-n1c(SCc2csc(Nc3ccccc3)n2)nnc1-c1cccnc1,?,25.1µM,i,?,i,i
CCOC(=O)N1CCC(NC(=O)C2CCN(C(=O)c3cc4oc(C)cc4n3Cc3c(F)cccc3Cl)CC2)CC1,?,35.5µM,i,?,i,i
CCc1ccccc1Nc1nc(N)nc(CSCC(=O)c2cc(C)n(C)c2C)n1,56µM,?,nt,?,i,i
O=C(Cc1ccccc1)Nc1ccc(N2CCOCC2)cc1,i,i,i,i,i,i
O=C(CN1C(=O)S/C(=C/c2cccnc2)C1=O)N1CCOCC1,i,i,i,i,i,i
COc1ccc(/C=C\c2onc(C)c2S(=O)(=O)N2CCC(C(=O)Nc3ccccc3OC)CC2)cc1,nt,i,nt,i,i,nt
CC(=O)N1c2ccccc2C(=O)C1N1CCN(c2ccc(Cl)cc2)CC1 (centres undefined),i,i,nt,i,i,nt
COc1ccc(/C=C/C(=O)c2cc(F)ccc2OC(=O)c2ccc(OC)c(OC)c2)cc1OC,?,56µM,i,i,i,i
Cc1ccc(NC(=O)Nc2c[nH]c(=O)[nH]c2=O)c(Cl)c1,i,i,nt,i,i,nt
CCOC(=O)c1cc(-c2ccccc2)n(CCC(=O)O)c1C,i,i[12.7 µM],nt,i,i,nt
COc1ccc(-n2c(Cc3cccn3C)nnc2SCC(=O)Nc2ccc(F)cc2F)cc1,?,40µM,i,?,i,i
CCOC(=O)c1sc2nc(CN3CCCCC3)nc(Cl)c2c1C,i,50µM,i,i,i,i
CSc1nn(Cc2cccc(Cl)c2)c(N(C(C)=O)C(C)=O)c1S(=O)(=O)c1ccccc1,i,i,nt,i,i,nt
O=c1c2ccccc2n(Cc2c(F)cccc2Cl)c(=O)n1CCc1ccccc1,i,i,nt,i,i,nt
C#CCSc1nnc(-c2ccc([N+](=O)[O-])cc2)o1,i,50µM,i,i,i,i
Cc1nnc(C)n1/N=C/c1cccnc1,i,i,nt,i,i,i
SMILES,BAZ2B block,G9a inh,L3MBTL1 block,JMJD2A Tudor inh,HP1b chromo inh,PI5P4Ka inh
COc1ccc(NC(=O)Cn2c(=O)n(CCCCCC(=O)NCc3ccc4c(c3)OCO4)c(=O)c3sccc32)cc1Cl,i,i,nt,i,i,nt
Cc1ccc(S(=O)(=O)N2CCN(C(=O)CN3CCN(c4ccc(O)cc4)CC3)CC2)cc1,nt,nt,nt,45µM,?,i
O=C(O)CC/C(=C\c1ccc(N2CCOCC2)c([N+](=O)[O-])c1)c1nc2ccccc2s1,35µM,?,i,?,i,i
CC(CN1c2ccccc2Sc2ccccc21)N(C)C (centres undefined),45µM,15µM!,i,?,i,i
Cc1nn(-c2ccccc2)c(C)c1/C=N/NC(=O)c1cc(-c2ccccc2)n[nH]1,i,i,i,i,i,i
COc1cc(Cl)c(NC(=O)CN(C)S(=O)(=O)c2ccc3[nH]c4c(c3c2)CCCC4)c(OC)c1,i,?,nt,?,i,nt
COc1cc(C(=O)NCc2ccc3[nH]c(C)cc3c2)cc(OC)c1OC,i,?,i,i,i,i
CC(C)=NNc1nc2c(c(=O)n(C)c(=O)n2C)n1C,?,nt,i,i,i,i
COc1ccc(CNC(C)C2COc3ccccc3O2)c(OC)c1 (centres undefined),50.1µM,10µM,i,3.55µM,?,i
O=C(Cc1ccc(Cl)cc1)NCCS(=O)(=O)N1CCN(c2ccccc2)CC1,i,i[0.501 µM],i,i,i,i
CCc1ccc(NC(=O)CN2C(=O)c3cccc4cccc2c34)cc1,i,i,nt,i,i,nt
CCOc1ccc(-n2c(=O)c3c(C)c(C)sc3n(CC(=O)NCCc3ccccc3)c2=O)cc1,i,i,nt,i,i,nt
COc1ccc(NC(=O)Cn2c3ncccc3c(=O)n2-c2ccc(C)c(C)c2)c(OC)c1,i,i,nt,i,i,nt
N#Cc1ccccc1S(=O)(=O)N1CCN(c2nc(-c3cccs3)nc3ccccc23)CC1,nt,nt,nt,?,i,nt
COc1ccc(/C(C)=N/NC(=S)Nc2cc(C)ccc2C)cc1,?,35.5µM,i,?,i,i
COc1ccc(CNC(=O)CCCCCn2c(=O)[nH]c3ccccc3c2=O)cc1,i,i,nt,i,i,nt
O=C(OCC#CCSc1nnc(-c2cccc3ccccc23)o1)c1sc(Cl)c(Cl)c1Cl,nt,nt,nt,i,nt,nt
CCOC(=O)C(CC)n1nc(C)c2c(C)n(-c3ccc(C)cc3)nc2c1=O (centres undefined),i,i,nt,i,i,nt
COc1ccc(-n2c(=O)c3ccccc3c3ccccc3c2=O)cc1,i,10µM,i,i,i,i
C=CCn1c(-c2cccn(Cc3ccccc3)c2=O)n[nH]c1=S,i,39.8µM,i,28.2µM,i,i

# Screens deposited in PubChem BioAssay by National Center for Advancing Translational Sciences (NCATS).
